Results reported in PubChem BioAssay.
Activity calls are given as the source filed them.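 Rule for the calls, unless noted: active = inhibition above 50%; inactive = the rest.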

Test: antimalarial activity against Dd2 strain (AID 2302;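 active = growth inhibition above 50% at the single 2 µM test dose, taken to imply half-maximal potency below 2 µM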;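 note: 0% = DMSO untreated growth and 100% = chloroquine plus artemisinin killed control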)
Details: P. falciparum Dd2 in RBCs, LDH growth readout, 72 h; at 2 µM; hits give high values

Structure (SMILES) | growth inhibition
CS(=O)(=O)c1ccc(CNCc2cccc(-c3ccc(-c4nc5ccc(C(F)(F)F)cc5[nH]4)cc3)c2)cc1 | 96% (active)
O=C(NCc1cccc(C(F)(F)F)c1)C(c1cc2ccccc2o1)N1CCN(C(c2ccccc2)c2ccccc2)CC1 (stereo not drawn) | 80% (active)
CCOc1ccccc1C(=O)N1CCc2cc3nccc(N4CCN5CCC[C@H]5C4)c3cc21 | 58% (active)

Test: human hepatoma cell viability loss – ATP luminescence, cytotoxicity control for P. falciparum antimalarial project, primary screen (AID 2303);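 note: 0% = DMSO wells and 100% = digitonin-killed cells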
Details: HepG2 viability, 24-48 h, at 10 µM, hits give high values

Structure (SMILES) | inhibition
COc1cc2nc(NCCc3ccccc3)nc(NCCCc3ccccc3)c2cc1OC | 21% (inactive)
COc1cc(C(=O)N2CC[C@@H](CCN3CCC4(CC3)CN(S(C)(=O)=O)c3ccccc34)C[C@H]2Cc2ccc(Cl)c(Cl)c2)cc(OC)c1OC | 29% (inactive)
COc1ccc(NC(=O)Nc2cccc(-c3cccc(-c4nc5ccc(F)cc5[nH]4)c3)c2)cc1 | 59% (active)
CCCc1ccc(S(=O)(=O)NC2CCN(C(=O)Nc3ccc(I)cc3)CC2)cc1 | 8% (inactive)
O=C(Nc1cccc(-c2ccc(-c3nc4ccc(F)cc4[nH]3)cc2)c1)c1ccncc1 | 52% (active)
Cc1ccc2c(NN=CC=Cc3ccccc3)cc(C)nc2c1 | 3% (inactive)
O=C1OC(c2ccccc2)(c2ccccn2)CN1C1CCN(Cc2cccn2-c2ccc(Cl)cc2)CC1 (stereo not drawn) | 21% (inactive)
CCN(CC)CCN(Cc1ccc(-c2ccc(C(F)(F)F)cc2)cc1)C(=O)Cn1c(CCc2cccc(F)c2F)nc(=O)c2ccc(C(F)(F)F)cc21 | 19% (inactive)
N#Cc1cncc(-c2nc3c(N4CCC(Cc5ccccc5)CC4)cccc3n2C2CCNC2)c1 (stereo not drawn) | 5% (inactive)
N#Cc1ccc(-c2cnc3ccc(NCc4ccc(S(N)(=O)=O)cc4)nn23)cc1 | 7% (inactive)
